# Source: ChEMBL document CHEMBL4513139, “CO-ADD screening of University of Strathclyde (UK) compounds”
# Measured potencies and affinities stand elsewhere.
# System: Cryptococcus neoformans
# Conditions: Concentration 32 ug.mL-1; ASSAY_TEST Inhibition of Fungal Growth; detection method Resazurin; Absorption (OD600-OD570); plate type 384well; NBS; CORNING #3640
row,Structure (SMILES),Inhibition [%]
1,CC(C)CCc1sc(NC(=O)c2cc(NC(=O)c3cc(NC(=O)CCC(=O)O)cn3C)cn2C)nc1C(=O)NCCCN(C)C.O=C(O)C(F)(F)F,-103.67
2,CCOC(=O)c1cc(NC(=O)c2cc(NC(=O)c3sc(N)nc3C(F)(F)F)cn2C)cn1C,-88.19
3,COc1cccc(C(=N)Nc2cc(C(=O)Nc3cc(C(=O)Nc4cn(CCCN(C)C)cn4)n(C)c3)n(C)c2)c1.O=C(O)C(F)(F)F.O=C(O)C(F)(F)F,-90.24
4,Cn1cc(NC(=O)c2cc(NC(=O)c3sc(N)nc3C(F)(F)F)cn2C)cc1C(=O)NCCN1CCOCC1.O=C(O)C(F)(F)F,-112.77
5,Cc1ccc(S(=O)(=O)NCCc2cn(Cc3cnc(C)nc3N)nn2)cc1,-48.53
6,CC(C)CCn1cc(NC(=O)c2cc(NC(=O)c3cc(NC(=N)c4ccccc4)cn3C)cn2C)cc1C(=O)NCCCN(C)C.O=C(O)C(F)(F)F.O=C(O)C(F)(F)F,-53.65
7,CN(C)CCCNC(=O)c1cc(NC(=O)c2cc(NC(=O)c3cc(NC(=N)c4ccccc4)cn3C)cn2C)cn1C.O=C(O)C(F)(F)F.O=C(O)C(F)(F)F,-106.51
8,COC(=O)c1ccc(C(=O)Nc2cc(C(=O)Nc3cc(C(=O)NCCC(=N)N)n(C)c3)n(C)c2)cc1.O=C(O)C(F)(F)F,-78.85
9,Cc1ncc(Cn2cc(CCCCO)nn2)c(N)n1,-60.21
10,CN(C)CCCNC(=O)c1cc(NC(=O)c2cc(NC(=O)c3cc4ccccc4cn3)cn2C)cn1C.O=C(O)C(F)(F)F,-81.77
11,COc1cccc(/C=C/c2ccc(C(=O)Nc3cc(C(=O)Nc4cc(C(=O)NCCN(C)C)n(C)c4)n(C)c3)cc2)c1.O=C(O)C(F)(F)F,101.07
12,CCOC(=O)c1cc(NC(=O)c2cc(NC(=O)c3nc(N)sc3C(C)C)cn2C)cn1C,-54.98
13,COc1cccc(C(=O)Nc2cc(C(=O)Nc3cc(C(=O)Nc4cn(CCCN(C)C)cn4)n(C)c3)n(C)c2)c1.O=C(O)C(F)(F)F,-93.96
14,COc1ccc(/C=C(/C(=O)Nc2cc(C(=O)Nc3cc(C(=O)NCCCN(C)C)n(C)c3)n(C)c2)c2ccc(OC)cc2)cc1.O=C(O)C(F)(F)F,-5.3
15,COC(=O)CCC(=O)Nc1cc(C(=O)Nc2cc(C(=O)NCCC(=N)N)n(C)c2)n(C)c1.O=C(O)C(F)(F)F,-68.45
16,COC(=O)c1ccc(C(=O)Nc2cc(C(=O)Nc3cc(C(=O)NCCN4CCOCC4)n(C)c3)n(C)c2)cc1.O=C(O)C(F)(F)F,-98.27
17,Cc1ncc(CNc2ccc(C(C)(C)C)cc2)c(N)n1,-46.61
18,Cc1ncc(CNc2ccc(C(F)(F)F)cc2)c(N)n1,-31.34
19,Cc1ncc(Cn2cc(CCCN)nn2)c(N)n1.Cl,-41.75
20,CC(C)c1sc(NC(=O)c2cc(NC(=O)c3cc(NC(=O)c4cnc(Cl)c(Cl)c4)cn3C)cn2C)nc1C(=O)NCCCN(C)C.O=C(O)C(F)(F)F,12.34
21,CCOC(=O)c1cc(NC(=O)c2cc(NC(=O)c3nc(N)sc3CCC(C)C)cn2C)cn1C,-84.96
22,Cc1ncc(CNc2ccc(F)cc2)c(N)n1,-57.63
23,COCCOC1CCN(C(=O)c2cc(NC(=O)c3cc(NC(=O)c4ccc(/C=C/c5ccc(OC)cc5)cc4)cn3C)cn2C)CC1.O=S(=O)(O)O,97.19
24,CC(=O)Nc1cc(C(=O)Nc2cc(C(=O)Nc3cc(C(=O)NCCCN(C)C)n(C)c3)n(C)c2)n(C)c1.O=C(O)C(F)(F)F,-116.29
25,CC(C)CCc1sc(NC(=O)c2cc(NC(=O)c3ccc(/C=C/c4cc5ccccc5nc4On4nnc5ccccc54)cc3)cn2C)nc1C(=O)NCCN1CCOCC1.O=C(O)C(F)(F)F,0.39
26,CC(C)c1sc(N)nc1C(=O)Nc1cc(C(=O)NCCN2CCOCC2)n(C)c1.O=C(O)C(F)(F)F,-97.94
27,COCCOC1CCN(C(=O)c2cc(NC(=O)c3cc(NC(=O)c4ccc(/C=C/c5cnc6ccccc6c5)cc4)cn3C)cn2C)CC1,112.33
28,COc1ccc(CC(=O)Nc2cc(C(=O)Nc3cc(C(=O)Nc4cn(CCCN(C)C)cn4)n(C)c3)n(C)c2)cc1.O=C(O)C(F)(F)F,-97.5
29,Cc1ncc(Cn2cc(CCC(=O)O)nn2)c(N)n1.O=C(O)C(F)(F)F,-50.97
30,Cc1ncc(CO)c(N)n1,-45.32
